# Test results published in PMC4336329 (PLoS ONE, 2015).
# In all, about 310,000 compounds went through this assay and about 14,000 (4.5%) showed an effect of 50% or more. The effect is printed as a negative number. This is one part of a sample in which strong results are shown more often than they occur.
# Target: human ether-à-go-go-related gene (hERG) potassium channel (human, UniProt Q12809)
# Assay: primary screen, population patch clamp on CHO cells stably expressing hERG; higher = less effect of the substance
# 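Also: peak tail current of the secondary pulse compared with the same well before compound.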
# human ether-à-go-go-related gene (hERG) potassium channel, sequence (Q12809 whole entry, looked up): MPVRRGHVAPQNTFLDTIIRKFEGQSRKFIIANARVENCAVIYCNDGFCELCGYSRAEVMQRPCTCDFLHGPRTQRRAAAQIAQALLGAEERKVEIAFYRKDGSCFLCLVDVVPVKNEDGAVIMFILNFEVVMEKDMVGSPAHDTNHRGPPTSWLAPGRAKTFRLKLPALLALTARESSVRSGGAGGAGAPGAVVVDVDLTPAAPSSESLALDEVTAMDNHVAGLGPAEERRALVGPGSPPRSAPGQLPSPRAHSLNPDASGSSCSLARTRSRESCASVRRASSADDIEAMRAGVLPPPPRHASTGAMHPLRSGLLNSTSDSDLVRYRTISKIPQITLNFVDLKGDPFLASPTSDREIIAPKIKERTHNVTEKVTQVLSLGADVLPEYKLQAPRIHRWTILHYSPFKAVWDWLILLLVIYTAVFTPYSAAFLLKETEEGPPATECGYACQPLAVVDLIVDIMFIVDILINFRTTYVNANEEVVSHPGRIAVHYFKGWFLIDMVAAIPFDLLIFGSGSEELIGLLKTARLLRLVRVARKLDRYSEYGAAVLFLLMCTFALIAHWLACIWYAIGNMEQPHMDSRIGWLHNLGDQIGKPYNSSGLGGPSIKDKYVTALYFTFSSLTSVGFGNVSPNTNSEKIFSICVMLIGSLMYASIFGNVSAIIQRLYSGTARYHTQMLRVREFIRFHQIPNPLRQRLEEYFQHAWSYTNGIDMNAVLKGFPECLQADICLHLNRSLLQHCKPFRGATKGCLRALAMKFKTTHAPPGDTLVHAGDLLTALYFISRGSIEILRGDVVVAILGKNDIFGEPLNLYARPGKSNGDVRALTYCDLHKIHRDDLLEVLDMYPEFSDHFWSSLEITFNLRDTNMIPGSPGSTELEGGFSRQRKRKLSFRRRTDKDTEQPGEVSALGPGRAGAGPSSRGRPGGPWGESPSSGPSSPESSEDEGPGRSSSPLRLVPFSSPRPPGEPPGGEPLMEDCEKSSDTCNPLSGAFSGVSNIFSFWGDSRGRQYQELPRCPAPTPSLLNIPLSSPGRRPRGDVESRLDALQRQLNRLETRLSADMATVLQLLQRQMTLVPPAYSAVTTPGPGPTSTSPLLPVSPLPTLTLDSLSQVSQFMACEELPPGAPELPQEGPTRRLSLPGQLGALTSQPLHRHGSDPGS
row,Structure (SMILES),"hERG current change (%, negative = inhibition) at 10uM [%]"
1,Clc1ccc(-n2cccc2CN2CCc3c([nH]c4ccccc34)C2c2ccccn2)nc1 (centres unmarked),-77
2,COCc1ccc(C(=O)NC2CCCN(Cc3ccccc3F)C2)o1 (centres unmarked),11.2
3,O=c1[nH]c(CN2CCc3ccccc3C2)nc2ccccc12,5.47
4,O=C(CNC(=O)c1ccccc1)OCc1nnc(-c2ccc(Cl)cc2)o1,-10.4
5,CCn1c(CN2CCCCCC2=O)nnc1SCc1cnc(-c2ccccc2)s1,-19.3
6,COc1ccccc1NC(=O)CSc1nnc(-c2ccoc2C)n1C,-1.59
7,Cc1ccc(N2C(=O)C3C4C=CC(C4)C3C2=O)cc1C (centres unmarked),13.3
8,O=C(CN(C(=O)c1csnn1)c1ccc(Cl)cc1)NCCc1ccccc1,-5.16
9,Clc1ccc(-c2nnc(-c3ccc(Br)cc3)c(N3CCSCC3)n2)cc1,-11.9
10,CCOC(=O)c1c(C)oc2cc(Br)c(O)c(Br)c12,8.34
11,O=S(=O)(c1ccccc1F)N1CCN(Cc2cc3c(cc2O)OCO3)CC1,-11.8
12,CC(C)Oc1ccc(CNC(=O)Oc2ccccc2)cc1,8.19
13,Cc1cc(-c2nn(-c3ccccc3F)cc2CN2CCC(C(N)=O)CC2)c(C)s1,-28.5
14,O=C1CN(C(=O)c2cc3ccccc3oc2=O)C(c2ccc(F)cc2)c2cc(Br)ccc2N1 (centres unmarked),-68.6
15,CCOc1ccc(C(=O)OCC(=O)NC(C)C)cc1,22.3
16,COc1ccccc1CC(=O)Nc1cccc(F)c1,12.2
17,CCOc1ccccc1C1C(C#N)=C(N)Oc2cc(N)ccc21 (centres unmarked),-5.58
18,CCCn1c(SCC(=O)N2CCN(c3ccccc3)CC2)nc2ccccc2c1=O,-56.7
19,O=[N+]([O-])/C=C1/NCCN1Cc1ccc(Cl)nc1,-1.96
20,CCOCC(O)CSCc1ccc(Cl)cc1 (centres unmarked),1.1
21,CN(C)C(CNC(=O)CCc1c[nH]c2ccccc12)c1ccccc1 (centres unmarked),-5.7
22,Cc1ccc(C2=NN(CC(=O)NCCC(C)C)C(=O)CC2)cc1,4.58
23,CC(C)(C)[C@H]1C=C(C(=O)N2CCN(Cc3ccccc3)CC2)O[C@@H](OCc2ccc(CO)cc2)C1,-38.9
24,CCC(=O)c1cn(Cc2ccccc2)c2ccccc12,-7.05

row,Structure (SMILES),"hERG current change (%, negative = inhibition) at 10uM [%]"
1,Cc1ccccc1OCC(O)CN1C(=O)c2ccccc2C1=O (centres unmarked),4.28
2,O=C(CCN1C(=O)COc2ccccc21)NCCN1CCN(c2cccc(Cl)c2)CC1,-56.5
3,Cc1ccc(N2C(=O)NC(=O)/C(=C\c3cccn3C(C)(C)C)C2=O)cc1,24.5
4,CC(=O)c1ccc(NC(=O)CSc2nnc(-c3ccoc3C)n2Cc2ccccc2)cc1,-30.8
5,Cc1cc(C)c(OCC(=O)NCC2COc3ccccc3O2)c(C)c1 (centres unmarked),-13.9
6,COC1CCN(Cc2c(C(=O)N3CCN(C4CCCCC4)CC3)nc3ccccn23)CC1,5.42
7,CCOC(=O)C1CCCN(S(=O)(=O)c2ccc3c(c2)NC(=O)CO3)C1 (centres unmarked),-1.47
8,COc1ccc(-c2oc(NC(=O)c3ccc(C)cc3)c(C#N)c2-c2ccc(OC)cc2)cc1,-11.6
9,CC1CCC(C(C)C)C(OCC(O)CN2CCCC(C)C2)C1.Cl (centres unmarked),-31.6
10,NC(N)=N/N=C/c1ccc(N(c2ccccc2)c2ccccc2)cc1.O=[N+]([O-])O,-50.8
11,CCOC(=O)C1(Cc2ccc(OC)cc2)CCN(C(=O)c2cccc3nccnc23)CC1,-31.4
12,CN(C(=O)C1CCCN(c2ncnc3c2nc2n3CCCCC2)C1)c1cccc(Cl)c1 (centres unmarked),-45.9
13,Cc1cc(-n2cccn2)ccc1CN1CCN(C2CCCC2)C(CCO)C1 (centres unmarked),-73.5
14,COc1ccc(S(=O)(=O)N2CCC3(CC2)CC(=O)c2ccccc2O3)cc1OC,11.6
15,Cc1ccc2c(c1)cc(CN(Cc1ccco1)C(=O)N1CCOCC1)c1nnnn12,-14.7
16,CCOc1cc(C(=O)N=c2sccn2C)cc(Br)c1OC,8.84
17,Fc1ccc2[nH]c3c(NCCN4CCOCC4)ncnc3c2c1,-16.8
18,CC(C)(Oc1ccc(Cl)cc1)C(=O)NC1CCN(Cc2ccccc2)CC1,-70.4
19,Cc1ccc(S(=O)(=O)N2CCCC(CCC(=O)NCc3ccccc3F)C2)s1 (centres unmarked),-50.7
20,C=CCn1c(SCC(=O)Nc2c(C)n(C)n(-c3ccccc3)c2=O)nc2scc(-c3ccccc3)c2c1=O,-56
21,Cc1sc2ncnc(OCC(=O)N3CCN(S(=O)(=O)c4ccccc4)CC3)c2c1C,-2.31
22,CCC1c2ccc(C)n2CCN1C(=O)Nc1ccccc1OC (centres unmarked),9.92
23,CC1(C)Cc2cccc(OCC(=O)N3CCN(c4ccc([N+](=O)[O-])cc4)CC3)c2O1,-70.3
24,CCn1cc(C(=O)N2CCN(c3ccc([N+](=O)[O-])cc3)CC2)c(=O)c2ccc(C)nc21,-70.9

row,Structure (SMILES),"hERG current change (%, negative = inhibition) at 10uM [%]"
1,COc1ccc(S(=O)(=O)NCC2CCCN(Cc3cn(C)nc3C)C2)cc1 (centres unmarked),8.1
2,CCOC(=O)C1=C(c2ccccc2)N=C2SCC(=O)N2C1c1ccc(OCC)c(OCC)c1 (centres unmarked),6.45
3,O=C1C2C3C=CC(C4CC34)C2C(=O)N1c1cccc2ccccc12 (centres unmarked),-0.113
4,CN1C2CCC1CC(N(CCc1ccccc1)C(=O)c1ccc(Cl)cc1)C2.Cl (centres unmarked),-83.2
5,Cc1cc(=O)oc2cc(OCC(=O)NC3CCN(Cc4ccccc4)CC3)ccc12,-63.9
6,CCCn1c(=N)c(S(=O)(=O)c2ccccc2)cc2c(=O)n3ccccc3nc21,-15.6
7,O=C(Nc1cc(S(=O)(=O)N2CCOCC2)ccc1N1CCCCC1)c1cc(-c2ccccn2)nc2ccccc12,0.703
8,CCC(C)N(C(=O)Cn1nnc2ccccc21)C(C(=O)Nc1ccc(F)cc1)c1cccc(OC)c1 (centres unmarked),-18.8
9,O=C(c1ccc2oc(Cc3ccc(Cl)cc3)nc2c1)N1CC[C@H](O)C1,4.21
10,COCCNC(=O)CN(c1ccc(C)cc1)S(=O)(=O)c1ccccc1,9.01
11,COc1cccc(CN2CCN(C(=O)c3cc(-c4ccccn4)nc4ccc(Cl)cc34)CC2)c1,17.1
12,O=C(CN(Cc1ccccc1)S(=O)(=O)c1ccccc1)N/N=C/c1ccc2c(c1)OCO2,8.28
13,CCN1/C(=C2\C(=O)N(C)C(=S)N2C)C=Cc2cc(C)ccc21,-33.4
14,COc1ccc(NC2CCCN(C(=O)c3cccc(C)n3)C2)cc1OC (centres unmarked),18.5
15,OCC(Br)CBr (centres unmarked),23
16,Cn1cccc1C(=O)NC(=O)COC(=O)CCNS(=O)(=O)c1cccc(C(F)(F)F)c1,-52.4
17,COc1cc(NC(=O)c2nccn2C)cc(C(=O)Nc2cccc(C(F)(F)F)c2)c1,5.31
18,Cc1ccc(NC(=S)NCCN(C2CCCCC2)C2CCCC2)cc1,-72
19,COC1=C(Nc2ccccc2OC)C(=O)c2ccccc2C1=O,0.0125
20,O=c1cc(CN2CCN(Cc3ccccc3)CC2)c2ccc(O)cc2o1,-76.8
21,O=C(CCc1nnc(CCCCc2ccccc2)o1)NCCN1CCCCC1=O,18.2
22,CCOc1ccc(N(CC(=O)NCc2ccc(C)cc2)S(=O)(=O)c2c(C)[nH]c(=O)[nH]c2=O)cc1,6.73
23,Cc1ccc(-c2nn3nnnc3c3ccccc23)cc1,14.3
24,ClCCCc1cn(C[C@H]2CC[C@@H]([C@@H]3CC[C@H](Cn4cc(CCCCl)nn4)O3)O2)nn1,-33.6

row,Structure (SMILES),"hERG current change (%, negative = inhibition) at 10uM [%]"
1,Cc1cc(CNC(=O)CC2C(=O)NCCN2Cc2ccccc2C(F)(F)F)nn1C (centres unmarked),9.04
2,COc1ccc(CC(=O)N2CCc3cc(OC)c(OC)cc3C2)cc1,-6.59
3,O=C(CCc1ccccc1)Nc1ccnn1C1CCN(C/C=C/c2ccccc2)CC1,-72.1
4,CCCn1c(N)c(C(=O)CN(C)CC(=O)Nc2c(Cl)cccc2Cl)c(=O)[nH]c1=O,-9.48
5,N=c1c(S(=O)(=O)c2ccc(Br)cc2)cc2c(=O)n3ccccc3nc2n1Cc1ccco1,7.31
6,Clc1ccc(OCCN2CCCCC2)c(Cl)c1.O=C(O)C(=O)O,-16.2
7,O=C(CN1CCCC1)NC(c1ccccc1)c1ccccc1.O=C(O)C(=O)O,-34.7
8,CSCCC(NC(=O)c1ccc([N+](=O)[O-])cc1Cl)C(=O)OCC(=O)NCCCc1ccccc1 (centres unmarked),-57.8
9,COc1ccc(OCC(O)CN2CCN(Cc3ccc4c(c3)OCO4)CC2)cc1.Cl (centres unmarked),-47.4
10,CC(C)(C)c1ccc(OCCCNC2CCCC2)cc1.O=C(O)C(=O)O,-54.5
11,N#Cc1ccccc1CSCCNC(=O)Cc1c(F)cccc1Cl,15.8
12,O=C(CSc1nc(-c2ccccc2)cc(=O)[nH]1)Nc1ccccc1,18
13,CCOC(=O)N1CCN(C(=O)CCc2ccccc2)CC1,5.12
14,CC(C)(C)c1ccc(/C=N/OCC(=O)NCc2ccc(F)cc2)cc1,-2.59
15,Cc1ccc(NS(=O)(=O)c2cc([N+](=O)[O-])ccc2NNC(=S)Nc2cc(C)ccc2C)c(C)c1,-0.00412
16,c1coc(CSc2ncnc3c2oc2ccccc23)c1,13.9
17,OC(COCc1cccs1)CN1CCN(c2cccc(C(F)(F)F)c2)CC1 (centres unmarked),-69.6
18,O=C(CSc1nnc(CNC(=O)c2ccco2)o1)Nc1ccccc1,17.2
19,O=S(=O)(c1ccc(Cl)cc1)N1CCN2CCCC2C1 (centres unmarked),-6.01
20,O=C(Cn1nc2n(c1=O)-c1ccccc1SC2)N/N=C/c1ccncc1,-1.97
21,COc1ccc(S(=O)(=O)NCc2cccs2)cc1,2.67
22,Cc1nn(C(C)C(=O)NCCCc2ccccc2)c(=O)c2nn(-c3ccccc3)c(C)c12 (centres unmarked),-20
23,O=c1oc(Nc2ccc(F)cc2)nc2ccccc12,6.68
